Results taken from PubChem BioAssay (NCATS).
Unmarked numbers belong to inactive results. Results filed as inconclusive are left out. Active and inactive are the calls of the source. Unless noted, the call rests on the fitted dose curve; in most records, active means well fitted curve in either direction with a large enough effect (not every such curve was filed as active); inconclusive means small, poorly fitted or top-dose-only effect, or another doubt; inactive means flat fitted curve, though single readings scatter.

Tests used:
[1] = AP1 Signaling Pathway (AID 357); details: ME-180 AP-1-bla reporter, EGF-induced, beta-lactamase ratio, 5 h; at 7.69 µM (top of the series) unless noted;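 further: ME-180 reporter cells stimulated with EGF at its EC50 level; on the % scale 0 is the no-effect control and ±100 the full control effect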
Outline: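 Beta-lactamase reporter under AP-1 response element, ME-180 background. Stimulus: EC50 EGF. Compound exposure 5 h, 37 °C. Detection: CCF4, 2.5 h RT, 460/530 nm. Values: AC50 from titration.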

[2] = target: Cytochrome P450 1A2 (Homo sapiens) (UniProt P05177); assay: p450-cyp1a2 (AID 410; calls by dose curve; further: potency means the concentration at half of the fitted maximal effect;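 on activity change, negative = inhibition: -100% = full effect of reference inhibitor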); details: recombinant CYP1A2, luciferin-ME demethylation, luminescence; series mostly up to 57 µM
Outline: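 O-Demethylation of luciferin 6' methyl ether by human CYP1A2 is monitored as luciferase luminescence. Substrate sits at Km (100uM); enzyme is 20nM. Values are scaled to 57 uM furafylline as maximal inhibition.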

[3] = NFAT Signaling Pathway (AID 444); details: Jurkat NFAT-bla M1, carbachol, beta-lactamase ratio, 5 h; at 7.69 µM (top of the series) unless noted;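 further: carbachol stimulus at about its EC50 of 1 µM final; on the % scale 0 is the no-effect control and ±100 the full control effect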
Outline: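 Read-out: CCF4 FRET ratio (460 nm/530 nm) after 1 h RT dye loading, used for %activity and AC50 from titration series. Cells: Jurkat NFAT-β-lactamase/M1 line, treated with compound plus 1 uM carbachol for 5 h, 37 °C.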

[4] = Stat Signaling Pathway (AID 446); details: ME-180 SIE beta-lactamase reporter, IL-6 stimulated, 5 h; at 7.69 µM (top of the series) unless noted;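 further: ME-180 cervical cancer cells given 40 pM IL-6 alongside compound; SIE-controlled beta-lactamase reporter measured as 460/530 nm FRET emission ratio; on the % scale 0 is the no-effect control and ±100 the full control effect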
Outline: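 FRET read-out (405 nm excitation, 460/530 nm emission) of a beta-lactamase reporter under a STAT-inducible element in ME-180 cervical carcinoma cells. Cells with compound receive 40 pM IL-6 for 5 h. Values are normalised to AC90 stimulation and AC90 JAK-inhibitor controls.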

[5] = target: Glucocorticoid receptor (Homo sapiens) (UniProt P04150); assay: GR-EFC Redistribution (AID 451; calls by dose curve; further: potency means the concentration at half of the fitted maximal effect); details: CHO-K1 GR-EFC translocation, beta-gal luminescence, 2 h
Outline: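 Translocation of GR-ED fusion to nuclear EA restores b-gal, read by luminescence after 1 h room-temperature detection. Engineered CHO-K1 biosensor cells, 1,000/well, exposed 2 h at 37 C to titrations up to 46 uM final.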

[6] = target: Mitogen-activated protein kinase 10 (Mus musculus) (UniProt Q61831); assay: JNK3 AlphaScreen Assay (AID 530); details: JNK3 lysate, c-Jun phosphorylation; series mostly up to 57.1 µM;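 further: kinase came from lysate of stimulated human HepG2 cells; signal reports phosphorylation of biotinylated GST-cJun 1-79 at Ser73 with 10 µM ATP; on the % scale 0 is the no-effect control and ±100 the full control effect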
Outline: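 qHTS titrations with 15 min compound pre-incubation before adding ATP (10 uM final). Read-out: AlphaScreen of Ser73-phosphorylated biotin-GST-cJun using HepG2 lysate JNK3 activated by IL-1β and TNFα.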

[7] = target: 3',5'-cyclic-AMP phosphodiesterase 4B (Homo sapiens) (UniProt Q07343); assay: qHTS Assay for Inhibitors of PDE-IV (AID 607; active means well fitted activation curve with a large enough effect in the main read-out, with a control signal flat, not every such curve was filed as active; further: % of control where 0% means no effect); details: HEK293 ACTOne CNG channel cells, membrane potential fluorescence; series mostly up to 22.9 µM
Outline: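 Cell-based read-out of cAMP via a modified cyclic nucleotide-gated channel and membrane potential dye (535/590 nm) in HEK293 cells expressing PDE4 endogenously. Compounds tested up to 22.9 uM final; 100 uM RO 20-1724 reference.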

[8] = target: Cytochrome P450 3A4 (Homo sapiens) (UniProt P08684); assay: qHTS Assay for Activators of Cytochrome P450 3A4 (AID 885; active means well fitted curve in the direction sought with a large enough effect; an effect the other way counts as inactive or inconclusive; further: nearly all actives have a fitted effect of over 65% in size; further: potency means the concentration at half of the fitted maximal effect); details: recombinant CYP3A4, Luciferin-PPXE luminescence, 60 min; series mostly up to 57.1 µM
Outline: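 Luminescent readout of luciferin formed from 25 uM Luciferin-PPXE (KM level) by 20 nM CYP3A4 in 200 mM KPO4, with 60 min NADPH-driven reaction at room temperature after 10 min compound exposure. Ketoconazole (57 uM) defined 100% inhibition.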

[9] = Primary qHTS for small molecule stabilizers of the endoplasmic reticulum resident proteome: Secreted ER Calcium Modulated Protein (SERCaMP) assay (AID 1508630; active means well fitted curve in the direction sought with a large enough effect; an effect the other way counts as inactive or inconclusive; further: on the % scale 0 is the no-effect control and ±100 the full control effect); details: SH-SY5Y GLuc-SERCaMP (Gaussia luciferase released on ER calcium loss) secretion, thapsigargin, luminescence; series mostly up to 38.4 µM
Outline: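 The SH-SY5Y reporter protocol was run at 3 concentrations up to 38.3 uM (primary) or 11 concentrations (follow-up): 16 h compound, 100 nM thapsigargin for 4 h, then extracellular luciferase luminescence.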

[10] = target: Lysosomal acid glucosylceramidase (Homo sapiens) (UniProt P04062); assay: Glucocerebrosidase-p2 (AID 348; in the data active means potency below about 10 µM; further: potency means the concentration at half of the fitted maximal effect); details: purified GBA, blue fluorogenic substrate, 40 min
Outline: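 Normal human glucocerebrosidase (0.2 nM) with blue fluorogenic substrate (80 uM final) in citrate/phosphate pH 5.9 with 10mM sodium taurocholate, 0.01% tween-20; 40 min RT, NaOH/glycine stop; fluorescence Ex 365/Em 440; AC50 from a titration from 0.6 nM upwards.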

[11] = target: Glucocorticoid receptor (Homo sapiens) (UniProt P04150); assay: GR-GFP Redistribution (AID 450;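 active means compounds whose dose series gives a full or clear partial fitted curve of increased nuclear translocation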; further: potency means the concentration at half of the fitted maximal effect); details: U2OS GR-GFP nuclear translocation, laser cytometry, 2 h
[12] = qHTS Assay for Identification of Small Molecule Agonists for Hypoxia Response Element Signaling Pathway (AID 914; active means well fitted activation curve with a large enough effect in the signal ratio, with a control signal flat, not every such curve was filed as active; the % refers to the signal ratio; further: potency means the concentration at half of the fitted maximal effect); details: ME-180 (cervical carcinoma) HRE-bla reporter, beta-lactamase ratio, CoCl2, 17 h; activation: hits give high values
Outline: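 Read-out: CCF4 FRET ratio of 460nm to 530nm emission (excitation 405nm) after 2.5 hours at room temperature, taken from HRE-bla ME-180 cells that had been exposed to compound and EC50 CoCl2 for 17 hours.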

[13] = target: Cytochrome P450 3A4 (Homo sapiens) (UniProt P08684); assay: qHTS Assay for Inhibitors and Substrates of Cytochrome P450 3A4 (AID 884; active means well fitted curve in the direction sought with a large enough effect; an effect the other way counts as inactive or inconclusive; further: nearly all actives have a fitted effect of over 50% in size; further: potency means the concentration at half of the fitted maximal effect); details: recombinant CYP3A4, Luciferin-PPXE luminescence; series mostly up to 57.1 µM
Outline: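 Luminescent readout of luciferin produced by CYP3A4 (20 nM) dealkylation of Luciferin-PPXE, 25 uM (its KM). NADPH-driven reaction ran 60 min at RT after 10 min compound preincubation; data scaled to 57 uM ketoconazole as 100% inhibition.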

[14] = target: Cytochrome P450 2C19 (Homo sapiens) (UniProt P33261); assay: qHTS Assay for Inhibitors and Substrates of Cytochrome P450 2C19 (AID 899; active means well fitted curve in the direction sought with a large enough effect; an effect the other way counts as inactive or inconclusive; further: on the % scale 0 is the no-effect control and ±100 the full control effect; nearly all actives have a fitted effect of over 60% in size); details: recombinant CYP2C19, luciferin-H EGE luminescence; series mostly up to 57.1 µM
Outline: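 Reactions contain 5nM enzyme, 10uM Luciferin-H EGE (KM) and 50mM KPO4; compound preincubates 10 min at 37C, NADPH regeneration starts turnover for 60 min. Luminescence after detection reagent gives activity.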

Chain of Lysosomal acid glucosylceramidase (Homo sapiens) (P04062 whole entry, looked up): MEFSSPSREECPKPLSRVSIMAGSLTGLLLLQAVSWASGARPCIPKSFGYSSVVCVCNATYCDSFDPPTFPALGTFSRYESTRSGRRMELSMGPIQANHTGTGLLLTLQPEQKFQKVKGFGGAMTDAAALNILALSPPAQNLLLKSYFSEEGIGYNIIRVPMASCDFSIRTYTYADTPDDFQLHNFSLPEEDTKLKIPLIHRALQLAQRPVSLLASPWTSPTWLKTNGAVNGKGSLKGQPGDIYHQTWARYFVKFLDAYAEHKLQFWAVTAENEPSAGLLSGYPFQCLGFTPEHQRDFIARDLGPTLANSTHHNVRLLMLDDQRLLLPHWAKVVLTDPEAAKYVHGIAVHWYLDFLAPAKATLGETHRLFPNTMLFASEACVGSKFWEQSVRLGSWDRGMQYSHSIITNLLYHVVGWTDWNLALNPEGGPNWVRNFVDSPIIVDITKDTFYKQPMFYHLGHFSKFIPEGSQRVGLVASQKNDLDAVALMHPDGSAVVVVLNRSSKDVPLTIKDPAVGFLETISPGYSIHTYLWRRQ
Chain of 3',5'-cyclic-AMP phosphodiesterase 4B (Homo sapiens) (Q07343 whole entry, looked up): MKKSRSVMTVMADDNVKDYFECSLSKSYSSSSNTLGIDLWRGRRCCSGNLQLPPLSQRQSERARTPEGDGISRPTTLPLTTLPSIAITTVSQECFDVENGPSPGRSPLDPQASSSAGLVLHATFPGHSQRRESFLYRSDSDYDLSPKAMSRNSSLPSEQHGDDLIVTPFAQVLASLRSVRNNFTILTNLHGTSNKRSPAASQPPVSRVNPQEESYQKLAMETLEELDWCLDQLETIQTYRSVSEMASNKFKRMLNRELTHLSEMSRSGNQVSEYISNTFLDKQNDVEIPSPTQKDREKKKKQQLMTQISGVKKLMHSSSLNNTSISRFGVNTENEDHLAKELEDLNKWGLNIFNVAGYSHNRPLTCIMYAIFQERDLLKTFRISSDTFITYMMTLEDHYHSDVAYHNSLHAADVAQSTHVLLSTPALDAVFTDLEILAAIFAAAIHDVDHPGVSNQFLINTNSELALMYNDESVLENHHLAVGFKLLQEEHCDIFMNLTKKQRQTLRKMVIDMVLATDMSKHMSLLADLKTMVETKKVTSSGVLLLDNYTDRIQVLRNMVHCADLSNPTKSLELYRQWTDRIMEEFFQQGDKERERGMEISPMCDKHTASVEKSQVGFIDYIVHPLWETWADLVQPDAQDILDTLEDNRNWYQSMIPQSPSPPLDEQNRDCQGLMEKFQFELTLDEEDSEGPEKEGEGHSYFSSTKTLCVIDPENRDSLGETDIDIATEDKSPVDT
Chain of Glucocorticoid receptor (Homo sapiens) (P04150 whole entry, looked up, the tested form may be a part): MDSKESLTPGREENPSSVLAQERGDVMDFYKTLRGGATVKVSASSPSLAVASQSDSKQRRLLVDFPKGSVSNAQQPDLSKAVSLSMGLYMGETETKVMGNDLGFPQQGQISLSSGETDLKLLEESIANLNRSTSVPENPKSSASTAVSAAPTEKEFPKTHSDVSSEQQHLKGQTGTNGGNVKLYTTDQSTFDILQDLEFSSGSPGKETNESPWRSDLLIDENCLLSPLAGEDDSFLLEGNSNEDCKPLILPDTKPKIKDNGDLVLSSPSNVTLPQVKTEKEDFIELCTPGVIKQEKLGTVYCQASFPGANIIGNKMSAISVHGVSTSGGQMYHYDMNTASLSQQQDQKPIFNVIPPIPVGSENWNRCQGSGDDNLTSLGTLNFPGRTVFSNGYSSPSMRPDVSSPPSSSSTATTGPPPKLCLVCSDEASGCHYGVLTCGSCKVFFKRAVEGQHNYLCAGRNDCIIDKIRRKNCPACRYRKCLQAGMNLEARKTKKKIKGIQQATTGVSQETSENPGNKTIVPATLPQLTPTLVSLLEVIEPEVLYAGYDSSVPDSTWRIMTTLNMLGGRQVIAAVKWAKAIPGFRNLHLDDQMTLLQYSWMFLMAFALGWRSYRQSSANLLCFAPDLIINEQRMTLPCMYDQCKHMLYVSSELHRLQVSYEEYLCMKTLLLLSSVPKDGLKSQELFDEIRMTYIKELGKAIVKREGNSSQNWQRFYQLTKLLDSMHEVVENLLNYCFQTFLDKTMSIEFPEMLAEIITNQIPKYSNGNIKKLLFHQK
Chain of Cytochrome P450 3A4 (Homo sapiens) (P08684 whole entry, looked up): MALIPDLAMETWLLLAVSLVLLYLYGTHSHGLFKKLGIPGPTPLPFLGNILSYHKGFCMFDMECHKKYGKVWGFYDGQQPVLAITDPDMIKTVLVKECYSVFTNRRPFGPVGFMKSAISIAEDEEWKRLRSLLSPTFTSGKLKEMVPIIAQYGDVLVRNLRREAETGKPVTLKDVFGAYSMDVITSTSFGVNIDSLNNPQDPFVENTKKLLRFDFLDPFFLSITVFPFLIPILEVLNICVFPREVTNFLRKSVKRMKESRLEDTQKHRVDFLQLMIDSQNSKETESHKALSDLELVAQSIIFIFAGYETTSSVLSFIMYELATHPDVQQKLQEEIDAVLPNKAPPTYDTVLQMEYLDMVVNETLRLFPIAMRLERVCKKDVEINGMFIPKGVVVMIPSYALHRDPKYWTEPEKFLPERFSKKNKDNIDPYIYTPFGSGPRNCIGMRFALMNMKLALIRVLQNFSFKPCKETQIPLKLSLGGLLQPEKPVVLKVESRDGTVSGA
Chain of Cytochrome P450 1A2 (Homo sapiens) (P05177 whole entry, looked up): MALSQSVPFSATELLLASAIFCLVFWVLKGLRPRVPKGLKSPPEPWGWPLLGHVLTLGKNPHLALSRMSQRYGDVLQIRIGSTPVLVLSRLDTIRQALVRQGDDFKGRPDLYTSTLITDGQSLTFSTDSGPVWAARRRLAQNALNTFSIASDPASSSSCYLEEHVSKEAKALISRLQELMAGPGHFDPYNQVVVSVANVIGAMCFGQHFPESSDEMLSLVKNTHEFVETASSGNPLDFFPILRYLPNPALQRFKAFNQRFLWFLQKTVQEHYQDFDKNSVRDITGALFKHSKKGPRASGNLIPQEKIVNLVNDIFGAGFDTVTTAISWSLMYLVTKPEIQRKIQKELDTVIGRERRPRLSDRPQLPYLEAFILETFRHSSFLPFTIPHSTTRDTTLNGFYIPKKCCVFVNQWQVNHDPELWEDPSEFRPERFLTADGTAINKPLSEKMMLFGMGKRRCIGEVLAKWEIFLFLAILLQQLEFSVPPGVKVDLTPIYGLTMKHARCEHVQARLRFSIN
Chain of Cytochrome P450 2C19 (Homo sapiens) (P33261 whole entry, looked up): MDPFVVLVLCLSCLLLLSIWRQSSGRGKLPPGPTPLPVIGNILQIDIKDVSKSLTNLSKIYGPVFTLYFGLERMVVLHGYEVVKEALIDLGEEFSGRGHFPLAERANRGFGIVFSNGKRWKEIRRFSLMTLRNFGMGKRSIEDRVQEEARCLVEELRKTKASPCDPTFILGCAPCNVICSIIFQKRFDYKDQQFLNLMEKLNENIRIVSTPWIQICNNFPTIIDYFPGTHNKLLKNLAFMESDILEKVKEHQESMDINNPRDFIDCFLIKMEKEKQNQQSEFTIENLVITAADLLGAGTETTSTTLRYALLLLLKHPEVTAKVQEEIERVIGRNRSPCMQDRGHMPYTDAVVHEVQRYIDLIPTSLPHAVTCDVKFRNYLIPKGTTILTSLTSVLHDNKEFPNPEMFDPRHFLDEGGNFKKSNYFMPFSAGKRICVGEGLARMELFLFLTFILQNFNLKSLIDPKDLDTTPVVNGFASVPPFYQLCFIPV

| SMILES | activity change, negative = inhibition [1] | Potency [2] | activity change, negative = inhibition [3] | activity, negative = inhibition [4] [%] | Potency [5] | Potency [6] | Potency [7] | Potency [8] | outcome [9] | Potency [10] [µM] | Potency [11] [µM] | Potency [12] | Potency [13] | Potency [14] |
| --- | --- | --- | --- | --- | --- | --- | --- | --- | --- | --- | --- | --- | --- | --- |
| COc1ccc(NC(=O)N2CCCC3(CCN(C(=O)c4cccc(F)c4)CC3)C2)cc1 | -26.5% | inactive | -25.3% | -10.9 | 29.5 µM (active) | inactive | inactive | inactive | inactive |  |  |  |  |  |
| CCNc1ncc2nc(-c3cc(F)cc(F)c3)c(=O)n(-c3ccc(OC)cc3)c2n1 |  |  |  |  | > 46 µM | inactive | inactive | inactive | inactive | > 11.4 | > 9.22 | 0.398 µM (active) |  |  |
| CN(C)c1ncc2nc(-c3ccc(Cl)cc3)c(=O)n(C3CC3)c2n1 |  |  |  |  | > 46 µM | inactive | inactive |  | inactive | > 11.4 | > 9.22 | 2.51 µM (active) |  |  |
| O=c1c(-c2ccc(Cl)cc2)nc2cnc(N3CCOCC3)nc2n1C1CC1 | 6.61% | 1.26 µM (active) | -4.43% | 26.7 | > 46 µM | inactive | inactive |  | inactive |  | > 9.22 |  |  |  |
| O=C(c1ccco1)N1CCC2(CC1)CN(c1ncccn1)C2 |  |  | 0.563% | 2.05 | > 46 µM | inactive | inactive | 15.8 µM (active) | inactive | > 11.4 |  |  | inactive |  |
| COc1ccc(C(=O)N2CCC3(CCCN(C(=O)NC(C)C)C3)CC2)cc1 |  |  | 2.69% | 0.47 | > 46 µM | inactive | inactive |  | inactive | > 11.4 |  |  |  |  |
| O=c1c(-c2cccs2)nc2cncnc2n1C1CC1 | 0.545% |  | -2.79% | -5.35 | > 46 µM | inactive |  | inactive | inactive |  | > 9.22 |  |  |  |
| CN1CCN(c2ncc3nc(-c4ccc(Cl)cc4)c(=O)n(CCC#N)c3n2)CC1 | 130% [activator] (active) | 15.8 µM (active) | 214% [activator] (active) |  | > 46 µM | inactive | inactive |  | inactive |  | > 9.22 |  |  | inactive |
| COCCn1c(=O)c(-c2cccs2)nc2cnc(Oc3cccc(Cl)c3)nc21 |  |  |  |  | > 46 µM |  | inactive |  | inactive | > 11.4 | > 9.22 | 3.16 µM (active) |  |  |
| c1ccc(-c2ccc(N3CCCC4(CCNCC4)C3)cc2)cc1 | 9.27% | 10 µM (active) | 24.2% | -2.12 | > 46 µM |  | inactive | inactive | inactive |  |  |  |  |  |
| COc1ccc(Oc2ncc3ncc(=O)n(CCc4ccccc4)c3n2)cc1 | -14.7% | 0.631 µM (active) | -16.6% | 3.46 | > 46 µM | inactive |  | inactive | inactive |  | > 9.22 |  | 1.26 µM (active) |  |
| CCNc1ncc2nc(-c3cccc(C#N)c3)c(=O)n(C)c2n1 | 15.2% | 2.51 µM (active) |  | 30 | > 46 µM | inactive | inactive | inactive | inactive |  | > 9.22 |  |  |  |
| O=c1c(-c2ccc(Cl)cc2)nc2cncnc2n1Cc1ccc(F)cc1 |  |  | 5.72% | -2.95 | > 46 µM | inactive | inactive | inactive | inactive | > 11.4 | > 9.22 |  |  |  |
